Data reported in PubChem BioAssay AID1347416 (National Center for Advancing Translational Sciences (NCATS), 2020).
The whole screen tested about 4,100 compounds, of which about 1,600 (39%) were called active. Not shown: some 25% with an inconclusive outcome. Calls follow the shape of the dose curve; as a rule, active = well fitted inhibition curve with a large enough effect; inconclusive = small, poorly fitted or top-dose-only effect; inactive = no such curve, though single readings can be large or run the other way. This is one part of the list.
Potency is read from the fitted curve at half-maximal effect.

Assay: qHTS Validation assay for Inhibitors of Plasmodium falciparum Dd2 growth in vitro; also: nearly all actives have a fitted effect of over 70% in size
Conditions: P. falciparum Dd2 in RBCs, SYBR Green growth, 72 h; series mostly up to 28.7 µM
Procedure, shortened: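 P. falciparum Dd2-infected red blood cells (2.5% hematocrit, 0.3% parasitemia) grown 72 h at 37 °C under 5% O2 with compounds in a titration, 29 uM to 0.5 nM final. Growth read as SYBR Green-1 fluorescence after ~16 h lysis; artesunate 300 nM as positive control.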
For `Oc1cc(Nc2ccc(N3CCCCC3)cc2)cc2cccnc12`, the Potency was 0.842 µM (active). For `CCOC(=O)c1cc(C)n(Cc2ccc(OCC)c(OC)c2)c1C`, the Potency was 10.6 µM (active). With `COc1ccc(-c2csc3ncnc(Cl)c23)cc1` the Potency was 4.22 µM (active). In the case of `COc1ccc(CCNC(=O)CCc2cn(Cc3ccc(F)cc3)c3ccccc23)cc1OC`, the Potency is reported as “inactive”. In the case of `CC(C)Oc1ccc(C(CCNCc2ccc(O)cc2)c2ccccc2)cc1` (stereo not drawn), the Potency is reported as 0.668 µM (active). For `O=C(c1ccco1)N1CC(Oc2cccc(-c3nc(-c4ccccc4)no3)c2)C1`, the Potency was “inactive”. With `CC(C)C(=O)NCC1CN(Cc2ccccc2)C(=O)c2c(ccnc2-c2ccc(OCC(=O)O)cc2)O1` (stereo not drawn) the Potency was 2.11 µM (active). With `Cc1cc(Oc2c(C(F)(F)F)oc3c(CN4CCC(C)CC4)c(O)ccc3c2=O)cc(C)c1Cl` the Potency was 0.75 µM (active). With `CC1CCCCN1CCCNC(=O)c1ccc2c(c1)sc1nc(-c3ccc(F)cc3)cn12` (stereo not drawn) the Potency was 1.88 µM (active). For `Cc1cc(C(=O)CN2C(=O)NC(c3ccccc3)(c3ccccc3)C2=O)c(C)n1Cc1ccco1`, the Potency was 8.41 µM (active). For `O=C(c1[nH]nc2c1COc1ccccc1-2)N1CCC(Cc2nncn2CC2CC2)CC1`, the Potency was “inactive”. With `CCCCN(CCCC)CC(O)Cn1cc(/C=C/C(=O)c2ccccc2)c2ccccc21` (stereo not drawn) the Potency was 1.68 µM (active). In the case of `COc1cc2c(cc1OC)C(COc1ccc3c(C)cc(=O)oc3c1)N(C(=O)c1ccccc1C)CC2` (stereo not drawn), the Potency is reported as 15 µM (active). With `O=C(c1ccc(F)cc1)N1CCn2c(nnc2-c2ccccc2)C1` the Potency was “inactive”. In the case of `CCCNC(=O)N1CCCCCNC(=O)CC1c1ccccc1` (stereo not drawn), the Potency is reported as “inactive”. In the case of `CC(C)c1noc(-c2cn(C3CCN(C(=O)COc4ccccc4)CC3)nn2)n1`, the Potency is reported as “inactive”. In the case of `Cc1cccc(NC(=O)Cn2cnc(S(=O)(=O)N3CCCC3)c2)c1C`, the Potency is reported as “inactive”. With `CCc1cccc(NC(c2nnc(-c3ccccc3)o2)c2ccc(F)cc2Cl)c1` (stereo not drawn) the Potency was 6.68 µM (active). In the case of `COc1ccc(-c2nnc([C@H]3CCN(c4ncccn4)C3)o2)cc1`, the Potency is reported as “inactive”. In the case of `CCCCCCC(O)(c1ccc(OC)cc1)C(CN1CCOCC1)c1ccccc1` (stereo not drawn), the Potency is reported as 4.22 µM (active). For `CCc1cccc(NC(=O)N2CCCC(c3noc(COc4ccccc4F)n3)C2)c1` (stereo not drawn), the Potency was “inactive”. In the case of `CCOc1ccc(-c2cc3c(=O)n(CCNC(=O)c4cccc(C#N)c4)ccn3n2)cc1`, the Potency is reported as “inactive”. For `COc1ccccc1N1CCN(C[C@@H]2C=C(C)[C@H](Cc3nnc(-c4cncn4C)o3)C[C@H]2C(C)C)CC1`, the Potency was 10.6 µM (active). With `c1csc(-c2ccnc(N[C@H]3CO[C@H]4[C@@H]3OC[C@@H]4NCC3CCCCC3)n2)c1` the Potency was 12.2 µM (active). For `CCc1ccc(Oc2c(C(F)(F)F)oc3c(CN4CCN(CC)CC4)c(O)ccc3c2=O)cc1`, the Potency was 0.376 µM (active). With `Cc1ccc(C(=O)NN2C(=O)C3C4C=CC(C4)[C@@H]3C2=O)cc1` (stereo partly drawn) the Potency was “inactive”. In the case of `Cc1ccc(C)c(-n2c(-c3ccc(Br)cc3)csc2=NC(=O)c2ccccc2F)c1`, the Potency is reported as 4.73 µM (active). In the case of `CCC(=O)N/C(N)=N/c1nc(C)c2cc(C)c(C)cc2n1`, the Potency is reported as 9.44 µM (active). For `Cc1ccc(CN2CCC(CNC(=O)c3cnn(-c4ccc(C)cc4)c3C3CCN(C(=O)OC(C)(C)C)CC3)CC2)cc1`, the Potency was 8.41 µM (active). In the case of `O=C(CCC1CCCN(C(CO)CO)C1)N1CCN(Cc2ccccc2)CC1` (stereo not drawn), the Potency is reported as “inactive”. With `COc1cccc(NC(=O)c2cccc3c(=O)c4c([nH]c23)CCCC4)c1` the Potency was 2.99 µM (active). For `CCc1noc(-c2cn(C3CCN(C(=O)c4ccc(F)c(F)c4)CC3)nn2)n1`, the Potency was “inactive”. For `O=C(CCc1ccccc1)N1CCc2c(nc(-c3ccc(F)cc3)[nH]c2=O)C1`, the Potency was “inactive”. With `CCOc1ccccc1NC(C)C(=O)Nc1cc(C(F)(F)F)ccc1N1CCOCC1` (stereo not drawn) the Potency was 2.66 µM (active). In the case of `CC(C)c1ccc(-c2noc(SCC(=O)N3CCN(c4ccc(F)cc4)CC3)n2)cc1`, the Potency is reported as 0.668 µM (active). With `Cc1cc(C)c(/C=C/c2onc(C)c2S(=O)(=O)N2CCC(C(=O)Nc3ccc(Cl)c(C(F)(F)F)c3)CC2)c(C)c1` the Potency was 10.6 µM (active). In the case of `O=C(NCCc1c[nH]c2ccccc12)[C@@H]1C[C@H]2C(=O)NCCCCCCN(C(=O)c3ccco3)[C@H]2C1`, the Potency is reported as 10.6 µM (active). For `Cc1cc(Nc2ccc3ccccc3c2)n2ncnc2n1`, the Potency was 0.596 µM (active). For `CN(C)C(=O)c1cccnc1OC1CCN(CCc2ccccc2)CC1`, the Potency was “inactive”. With `Cc1ccc(-c2cc3c(=O)n(CCNC(=O)c4ccc[nH]c4=O)ccn3n2)cc1C` the Potency was “inactive”. In the case of `O=C(CCc1nc2ccccc2[nH]1)N1C[C@@H](CO)[C@H](c2ccccn2)C1`, the Potency is reported as “inactive”. For `COc1ccc(CC(=O)NCc2ccccn2)cc1OC`, the Potency was 7.5 µM (active). In the case of `CCN(CC)C(=O)C(C)[C@@H]1CC[C@@]2(C)CC[C@H](NC(=O)c3cnccn3)[C@@H](C)[C@@H]2[C@H]1O` (stereo partly drawn), the Potency is reported as “inactive”. For `Cc1ccc(Nc2cc(C)nn2-c2nc(C)cc(C)n2)cc1`, the Potency was 6.68 µM (active). For `O=C(Nc1ccc2c(N3CCCCC3)ncnc2c1)c1ccc(F)c(F)c1`, the Potency was 4.73 µM (active). With `CCC(=O)N1CCCCCCN(C)C(=O)[C@@H]2CCC[C@@H]21` the Potency was “inactive”. With `N=c1ccn(Cc2ccc(Cl)c(Cl)c2)cc1` the Potency was 6.68 µM (active). With `Cc1ccc(-c2c(C(=O)N/N=C/c3cccc(Cl)c3)nnn2-c2nonc2N)cc1` the Potency was 0.237 µM (active). For `CCN1CCC(OCCCNC(=O)C2(CCO)CC23CCOCC3)CC1` (stereo not drawn), the Potency was “inactive”. In the case of `O=C1NC(=NC2CCCCC2)C2(CCN(Cc3ccc(F)cc3)C2)N1c1cc(F)cc(F)c1` (stereo not drawn), the Potency is reported as 4.22 µM (active). In the case of `CCN(CC)CCC(c1ccc2c(c1)OCO2)c1c(O)cc(OC)cc1OC` (stereo not drawn), the Potency is reported as 4.22 µM (active). With `Cc1ccsc1CN1CCCN(S(=O)(=O)c2ccccc2)CCC(=O)NCC1` the Potency was “inactive”. In the case of `O=C(COc1ccc(F)cc1)N1CCC(c2noc(-c3ccncc3)n2)C1` (stereo not drawn), the Potency is reported as “inactive”. In the case of `N#Cc1cc(C(=O)c2cc(Br)ccc2O)cn(C2CCCCC2)c1=O`, the Potency is reported as 0.668 µM (active). For `CCOC(=O)c1ccc2c(c1)N(C(CC)C(=O)Nc1ccccc1OC)C(=O)c1ccccc1S2` (stereo not drawn), the Potency was 9.44 µM (active). In the case of `Nc1cc2ccncc2c2ccccc12`, the Potency is reported as 0.266 µM (active). In the case of `O=C(Nc1ccc(C(F)(F)F)cc1)N1CCN(c2ccnc3cc(Cl)ccc23)CC1`, the Potency is reported as 5.31 µM (active). In the case of `Oc1cc(NCc2ccc(F)cc2)cc2cccnc12`, the Potency is reported as 4.73 µM (active). With `CN(C)c1nc2c(c(=O)[nH]1)CCN(Cc1ccc(F)cc1Cl)CC2` the Potency was 10.6 µM (active). For `COc1cccc([S+](=O)([O-])N2CCC3(CC2)C(=NC2CCCCC2)NC(=O)N3c2cc(F)cc(F)c2)c1`, the Potency was “inactive”. For `CCOC(=O)C1CCN(C(=O)Cn2cnc3sc(C)c(S(=O)(=O)N4CCOCC4)c3c2=O)CC1`, the Potency was “inactive”. With `Cc1nc(C)c(C(=O)NCC2CCCCC(=O)N2)s1` (stereo not drawn) the Potency was “inactive”. In the case of `CNC(=O)[C@@H]1C[C@H](Oc2cccnc2)CN1S(=O)(=O)c1ccc2c(c1)CCC2`, the Potency is reported as “inactive”. For `COc1cc(OC)c(NC(=O)Cn2c(C)cc3nc4n(c(=O)c32)CCCCC4)cc1Cl`, the Potency was “inactive”. In the case of `c1ccc(CCc2nc3nccc(-c4ccc5c(c4)OCCCO5)n3n2)cc1`, the Potency is reported as “inactive”. In the case of `COc1ccc2nc(C)cc(NCc3cccc(C(F)(F)F)c3)c2c1`, the Potency is reported as 2.11 µM (active). For `CC(C)CCN(CCC(C)C)CC(O)Cn1c2ccccc2c(=O)c2ccccc21` (stereo not drawn), the Potency was 1.88 µM (active). In the case of `COc1ccc(NC(=O)c2cc3c(N4CCSCC4)nc(C)cn3n2)cc1OC`, the Potency is reported as “inactive”. For `CCOC(=O)Cn1c2c(c(=N)c3c1CCC3)CCC2`, the Potency was “inactive”. In the case of `CCOC(=O)CCCOc1cccn2c(=O)c(-c3cc(C)n(-c4ccc(Cl)cc4)n3)c(C)nc12`, the Potency is reported as 10.6 µM (active). For `O=C1c2c(nc(CNCc3cccc(F)c3)n2Cc2ccccc2)NCCN1Cc1cccc(Cl)c1`, the Potency was “inactive”. In the case of `COc1ccc(C(=O)N2CCC(c3nc(C4CCOCC4)no3)CC2)cn1`, the Potency is reported as “inactive”. For `CN1CCN(c2ccc(Nc3ccnc4cc(Cl)ccc34)cc2)CC1`, the Potency was 0.188 µM (active). For `O=C(Nc1ccc(S(=O)(=O)NC2=NCCCCC2)cc1)c1ccco1`, the Potency was “inactive”. With `O=C(c1ccc(C(F)(F)F)cc1)N1CCC2(CC1)C(=NC1CCCCC1)NC(=O)N2c1cc(F)cc(F)c1` the Potency was “inactive”. With `CCOC(=O)c1cccc(NC(=O)N2CC[C@@H](CC(=O)N[C@@H](CO)CC(C)C)[C@@H](CC)C2)c1` the Potency was “inactive”. In the case of `Cc1c(C#N)c(N)nc(Cl)c1C#N`, the Potency is reported as “inactive”. With `c1ccc(-c2nc(-c3ccncc3)no2)c(OC2CCN(C3CCCC3)C2)c1` (stereo not drawn) the Potency was 15 µM (active). For `COc1ccc(C(=O)N2CCCn3cc(-c4ccccc4F)nc32)cn1`, the Potency was “inactive”. With `CC(=O)Nc1ccc(NC(=O)c2c(C)oc3ccn(Cc4ccc(F)cc4)c(=O)c23)cc1` the Potency was 10.6 µM (active). With `O=S(=O)(c1ccc(F)cc1)N1CCN(C(=S)NC2CC2)CC1` the Potency was 3.35 µM (active). For `Fc1cccc(CN2CCC(N3CC(OCC4CC4)C34CCCCC4)CC2)c1` (stereo not drawn), the Potency was 4.22 µM (active). With `CC1=C[C@@H](CN2CCN(c3ncccn3)CC2)[C@H](C(C)C)C[C@H]1Cc1nnc(COc2ccc(F)cc2)o1` the Potency was 0.75 µM (active). In the case of `CN1N=C2c3ccccc3CCC2C1c1ccc(F)cc1` (stereo not drawn), the Potency is reported as 5.96 µM (active). With `COc1ccc(C(=O)N2CCc3ccc(C(=O)NCc4ccccn4)cc32)cc1` the Potency was “inactive”. In the case of `Cc1cccc(NC2=C/C(=N/S(=O)(=O)c3cccs3)c3ccccc3C2=O)c1`, the Potency is reported as 0.168 µM (active). For `CCN1c2cc(C(=O)Nc3cccc(Cl)c3)ccc2C(=O)N2CCCCC21` (stereo not drawn), the Potency was “inactive”. In the case of `O=C(Cn1ccn2nc3c(c2c1=O)CCCCC3)NCc1ccccc1Cl`, the Potency is reported as “inactive”. For `CCOc1ccc(-c2cc3c(=O)n(CCNC(=O)c4ccc(C#N)cc4)ccn3n2)cc1`, the Potency was “inactive”. With `COc1ccc(Nc2cc(C)nc(NCc3ccccc3)n2)cc1` the Potency was 13.3 µM (active). With `Cc1cc(OC(C)C(=O)NCCc2c[nH]c3ccccc23)c2c(C)cc(=O)oc2c1` (stereo not drawn) the Potency was 2.66 µM (active). For `N#Cc1ccc(C23CC4CC(CC(C4)C2)C3)[nH]c1=O`, the Potency was “inactive”. In the case of `COC(=O)CSc1nc2c(c(-c3ccco3)c1C#N)CCCC2`, the Potency is reported as “inactive”.
